Laboratory results: PubChem BioAssay (EPA / NIEHS)
Inconclusive results are not listed. Active and inactive are the calls of the source. Rule for the calls: active = hit-call score of the fitted dose curve at least 0.9, where 1 is the maximum; inconclusive = response in the unintended direction; inactive = score below 0.9.

target: rat Neurokinin-1 Receptor (NK1), Tacr1 (gene 24807) (UniProt P14600); assay: NVS_GPCR_rNK1: NovaScreen (NVS) G Protein-Coupled Receptor Assay for rat Neurokinin-1 Receptor (NK1) (AID 2283309)
Sequence (P14600 whole entry, looked up): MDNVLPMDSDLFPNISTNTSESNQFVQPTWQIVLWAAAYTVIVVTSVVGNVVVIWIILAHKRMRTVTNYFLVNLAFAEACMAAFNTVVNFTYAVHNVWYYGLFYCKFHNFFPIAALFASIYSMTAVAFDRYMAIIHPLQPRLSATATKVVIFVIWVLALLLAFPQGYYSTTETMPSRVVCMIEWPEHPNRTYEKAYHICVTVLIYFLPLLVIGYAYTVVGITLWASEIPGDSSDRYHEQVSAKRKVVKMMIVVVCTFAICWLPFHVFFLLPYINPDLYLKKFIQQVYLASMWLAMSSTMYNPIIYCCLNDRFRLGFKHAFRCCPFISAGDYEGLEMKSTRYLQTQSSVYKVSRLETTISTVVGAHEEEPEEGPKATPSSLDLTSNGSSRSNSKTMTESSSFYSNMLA
Method in brief: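 Rat submaxillary gland membranes; radioligand displacement read by filter-based scintillation counting after 1 h. Primary screen in duplicate at 25 uM; actives retested in concentration series; loss of binding fitted versus DMSO.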

| SMILES | AC50 | outcome |
| --- | --- | --- |
| CCN(CC)CCOc1ccc(C(=C(Cl)c2ccccc2)c2ccccc2)cc1 | 21 µM (active) | – |
| NC=O | – | inactive |
| CSc1ccc(Oc2ccc(S(N)(=O)=O)cc2CN(C)C)cc1C | 25 µM (active) | – |
| CN(C)C(=O)NC1(c2ccccc2)CCN(CC[C@@]2(c3ccc(F)c(F)c3)CN(C(=O)c3ccccc3)CCO2)CC1 | – | inactive |
| CN(C)CCCN1c2ccccc2Sc2ccc(Cl)cc21 | 25 µM (active) | – |
| CCCCc1nc2cccnc2n1Cc1ccc(-c2ccccc2-c2nnn[nH]2)cc1 | – | inactive |
| CN(C)C(=O)NC1(c2ccccc2)CCN(CCC[C@]2(c3ccc(Cl)c(Cl)c3)CCCN(C(=O)c3ccccc3)C2)CC1 | 10.5 µM (active) | – |

target: rat Neurokinin-3 Receptor (NK3), Tacr3 (gene 24808) (UniProt P16177); assay: NVS_GPCR_rNK3: NovaScreen (NVS) G Protein-Coupled Receptor Assay for rat Neurokinin-3 Receptor (NK3) (AID 2283310)
Sequence (P16177 whole entry, looked up): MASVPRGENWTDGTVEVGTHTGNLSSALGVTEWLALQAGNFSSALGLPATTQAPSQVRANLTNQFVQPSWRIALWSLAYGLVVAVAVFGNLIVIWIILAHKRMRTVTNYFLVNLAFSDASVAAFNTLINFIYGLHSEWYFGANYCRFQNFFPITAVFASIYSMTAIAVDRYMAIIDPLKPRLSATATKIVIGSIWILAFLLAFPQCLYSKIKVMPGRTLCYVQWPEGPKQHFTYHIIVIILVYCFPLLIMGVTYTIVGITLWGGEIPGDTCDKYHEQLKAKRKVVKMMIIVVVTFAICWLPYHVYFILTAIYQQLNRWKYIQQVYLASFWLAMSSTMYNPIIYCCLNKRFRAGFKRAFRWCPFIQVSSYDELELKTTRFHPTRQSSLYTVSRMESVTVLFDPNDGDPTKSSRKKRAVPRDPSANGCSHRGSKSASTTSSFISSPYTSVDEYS
Method in brief: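 Rat cortical membranes; radioligand binding with filtration and scintillation counting, 2 h after dosing. Primary screen in duplicate at 25 uM, then concentration-response up to 50 uM; loss of binding signal relative to DMSO.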

| SMILES | AC50 | outcome |
| --- | --- | --- |
| CCC(C)N(C)C(=O)c1cc2ccccc2c(-c2ccccc2Cl)n1 (stereo not given) | 6.96 µM (active) | – |
| CN(C)C(=O)NC1(c2ccccc2)CCN(CC[C@@]2(c3ccc(F)c(F)c3)CN(C(=O)c3ccccc3)CCO2)CC1 | – | inactive |
| CCCCc1nc2cccnc2n1Cc1ccc(-c2ccccc2-c2nnn[nH]2)cc1 | 5.16 µM (active) | – |
| COC(=O)[C@H]1[C@H]2C[C@@H]3c4[nH]c5cc(OC)ccc5c4CCN3C[C@H]2C[C@@H](OC(=O)c2cc(OC)c(OC)c(OC)c2)[C@@H]1OC | 10.6 µM (active) | – |
| CCCCCCCCCC[N+](C)(C)[O-] | – | inactive |
| COc1ccc(OC(F)(F)F)cc1CN[C@H]1CCCN[C@H]1c1ccccc1 | 12.5 µM (active) | – |
| CN(C)C(=O)NC1(c2ccccc2)CCN(CCC[C@]2(c3ccc(Cl)c(Cl)c3)CCCN(C(=O)c3ccccc3)C2)CC1 | 0.0731 µM (active) | – |

target: rat Opioid Receptor, Non-selective Sodium (Na+) Binding, Oprm1 (gene 25601) (UniProt P33535); assay: NVS_GPCR_rOpiate_NonSelectiveNa: NovaScreen (NVS) G Protein-Coupled Receptor Assay for rat Opioid Receptor, Non-selective Sodium (Na+) Binding (AID 2283311)
Sequence (P33535 whole entry, looked up): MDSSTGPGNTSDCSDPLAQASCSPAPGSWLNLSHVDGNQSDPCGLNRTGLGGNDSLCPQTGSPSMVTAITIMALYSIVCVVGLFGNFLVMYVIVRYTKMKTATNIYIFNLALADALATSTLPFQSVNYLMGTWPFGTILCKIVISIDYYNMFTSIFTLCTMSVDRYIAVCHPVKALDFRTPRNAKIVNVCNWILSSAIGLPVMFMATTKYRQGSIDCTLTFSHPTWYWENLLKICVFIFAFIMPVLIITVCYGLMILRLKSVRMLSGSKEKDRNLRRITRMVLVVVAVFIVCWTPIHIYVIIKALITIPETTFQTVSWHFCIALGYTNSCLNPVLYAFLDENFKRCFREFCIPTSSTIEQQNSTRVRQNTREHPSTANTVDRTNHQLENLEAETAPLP
Method in brief: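 Rat forebrain membranes, radioligand displacement with filter scintillation counting, 1.5 h incubation. Screened in duplicate at 25 µM; hits then run in concentration-response up to 50 µM; loss of binding fitted versus DMSO.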

| SMILES | AC50 | outcome |
| --- | --- | --- |
| CCN(CC)CCOc1ccc(C(=C(Cl)c2ccccc2)c2ccccc2)cc1 | 21 µM (active) | – |
| Cc1ccc(-c2cc(C(F)(F)F)nn2-c2ccc(S(N)(=O)=O)cc2)cc1 | – | inactive |
| CC(C)(C)c1ccccc1 | – | inactive |
| CSc1ccc(Oc2ccc(S(N)(=O)=O)cc2CN(C)C)cc1C | 3.74 µM (active) | – |
| CN(C)C(=O)NC1(c2ccccc2)CCN(CC[C@@]2(c3ccc(F)c(F)c3)CN(C(=O)c3ccccc3)CCO2)CC1 | 3.23 µM (active) | – |
| O=C1OC(c2ccc(O)cc2)(c2ccc(O)cc2)c2ccccc21 | 0.604 µM (active) | – |
| CN(C)CCCN1c2ccccc2Sc2ccc(Cl)cc21 | 9.16 µM (active) | – |
| Cc1c(C)c2c(c(C)c1O)CCC(C)(COc1ccc(CC3SC(=O)NC3=O)cc1)O2 (stereo not given) | – | inactive |
| O=C(N[C@@H](c1ccccc1)[C@@H]1CCCCN1)c1cccc(C(F)(F)F)c1Cl | 31.4 µM (active) | – |
| COC(=O)[C@H]1[C@H]2C[C@@H]3c4[nH]c5cc(OC)ccc5c4CCN3C[C@H]2C[C@@H](OC(=O)c2cc(OC)c(OC)c(OC)c2)[C@@H]1OC | 21.1 µM (active) | – |
| CCc1nc(N)nc(N)c1-c1ccc(Cl)cc1 | – | inactive |
| COc1ccc(OC(F)(F)F)cc1CN[C@H]1CCCN[C@H]1c1ccccc1 | – | inactive |
| CN(C)C(=O)NC1(c2ccccc2)CCN(CCC[C@]2(c3ccc(Cl)c(Cl)c3)CCCN(C(=O)c3ccccc3)C2)CC1 | 2.12 µM (active) | – |
| Cc1cc(SC2=C(O)C[C@@](CCc3ccc(N)cc3)(C(C)C)OC2=O)c(C(C)(C)C)cc1CO | – | inactive |

target: rat Somatostatin Receptor (SST), Sstr1 (gene 25033) (UniProt P28646); assay: NVS_GPCR_rSST: NovaScreen (NVS) G Protein-Coupled Receptor Assay for rat Somatostatin Receptor (SST) (AID 2283314)
Sequence (P28646 whole entry, looked up): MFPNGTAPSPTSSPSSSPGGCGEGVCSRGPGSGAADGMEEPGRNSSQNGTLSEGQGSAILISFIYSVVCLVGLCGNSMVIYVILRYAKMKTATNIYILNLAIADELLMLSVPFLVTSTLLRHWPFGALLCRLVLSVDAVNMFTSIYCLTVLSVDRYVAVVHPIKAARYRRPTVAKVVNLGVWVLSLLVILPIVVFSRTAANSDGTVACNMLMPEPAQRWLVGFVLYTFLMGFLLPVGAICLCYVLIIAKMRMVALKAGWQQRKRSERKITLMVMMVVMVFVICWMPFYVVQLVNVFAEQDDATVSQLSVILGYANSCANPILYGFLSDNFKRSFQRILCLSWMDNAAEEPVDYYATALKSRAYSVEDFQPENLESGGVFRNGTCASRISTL
Method in brief: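 Rat forebrain membranes; radioligand displacement read by filter-based scintillation counting 1 h after dosing. Primary screen in duplicate at 25 uM. Actives (e.g., 30% inhibition) were rerun as concentration-response to 50 uM max and fitted against DMSO.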

| SMILES | AC50 |
| --- | --- |
| O=C(N[C@@H](c1ccccc1)[C@@H]1CCCCN1)c1cccc(C(F)(F)F)c1Cl | 6.67 µM (active) |
| COc1ccc(OC(F)(F)F)cc1CN[C@H]1CCCN[C@H]1c1ccccc1 | 8.11 µM (active) |
| Cc1cc(SC2=C(O)C[C@@](CCc3ccc(N)cc3)(C(C)C)OC2=O)c(C(C)(C)C)cc1CO | 17.2 µM (active) |

target: rat Neonicotinoid receptor (NNR), Chrna7 (gene 25302) (UniProt Q05941); assay: NVS_LGIC_rNNR_BungSens: NovaScreen (NVS) Ligand-Gated Ion Channel Assay for rat Neonicotinoid receptor (NNR) (AID 2283315)
Sequence (Q05941 whole entry, looked up): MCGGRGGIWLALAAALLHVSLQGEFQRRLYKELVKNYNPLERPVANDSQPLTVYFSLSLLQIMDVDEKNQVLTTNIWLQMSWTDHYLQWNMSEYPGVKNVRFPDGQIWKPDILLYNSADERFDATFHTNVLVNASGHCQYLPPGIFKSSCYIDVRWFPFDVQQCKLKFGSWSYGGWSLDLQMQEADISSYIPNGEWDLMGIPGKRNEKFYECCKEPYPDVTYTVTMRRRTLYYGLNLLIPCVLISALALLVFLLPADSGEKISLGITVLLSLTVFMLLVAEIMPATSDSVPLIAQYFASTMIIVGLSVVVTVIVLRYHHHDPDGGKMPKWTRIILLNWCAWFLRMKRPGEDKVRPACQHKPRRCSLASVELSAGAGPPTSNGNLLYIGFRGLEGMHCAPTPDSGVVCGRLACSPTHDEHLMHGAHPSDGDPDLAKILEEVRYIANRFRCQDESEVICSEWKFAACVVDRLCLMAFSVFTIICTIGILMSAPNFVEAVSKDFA
Method in brief: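 Radioligand displacement binding on rat cortical membranes, 2.5 h incubation, filtration and scintillation counting. Loss of specific binding fitted relative to DMSO.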

| SMILES | AC50 | outcome |
| --- | --- | --- |
| CCN(CC)CCOc1ccc(C(=C(Cl)c2ccccc2)c2ccccc2)cc1 | 21 µM (active) | – |
| CCCCc1nc2cccnc2n1Cc1ccc(-c2ccccc2-c2nnn[nH]2)cc1 | – | inactive |
| CCc1nc(N)nc(N)c1-c1ccc(Cl)cc1 | 10.4 µM (active) | – |
| Cc1cc(SC2=C(O)C[C@@](CCc3ccc(N)cc3)(C(C)C)OC2=O)c(C(C)(C)C)cc1CO | – | inactive |

target: rat Opioid Receptor, Non-selective Binding, Oprm1 (gene 25601) (UniProt P33535); assay: NVS_GPCR_rOpiate_NonSelective: NovaScreen (NVS) G Protein-Coupled Receptor Assay for rat Opioid Receptor, Non-selective Binding (AID 2283318)
Sequence (P33535 whole entry, looked up): as the sequence (P33535 whole entry, looked up) above
Method in brief: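 Rat forebrain membranes, cell-free radioligand binding with filter-based scintillation counting, read 1.5 h after dosing. Primary screen in duplicate at 25 uM; actives retested in concentration series. Loss of signal versus DMSO baseline scored.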

| SMILES | AC50 | outcome |
| --- | --- | --- |
| CSc1ccc(Oc2ccc(S(N)(=O)=O)cc2CN(C)C)cc1C | 1.36 µM (active) | – |
| CN(C)C(=O)NC1(c2ccccc2)CCN(CC[C@@]2(c3ccc(F)c(F)c3)CN(C(=O)c3ccccc3)CCO2)CC1 | 2.1 µM (active) | – |
| O=C1OC(c2ccc(O)cc2)(c2ccc(O)cc2)c2ccccc21 | 0.872 µM (active) | – |
| NC(=Nc1ccccc1)Nc1ccccc1 | – | inactive |
| O=C(N[C@@H](c1ccccc1)[C@@H]1CCCCN1)c1cccc(C(F)(F)F)c1Cl | 12.8 µM (active) | – |
| COC(=O)[C@H]1[C@H]2C[C@@H]3c4[nH]c5cc(OC)ccc5c4CCN3C[C@H]2C[C@@H](OC(=O)c2cc(OC)c(OC)c(OC)c2)[C@@H]1OC | 8.39 µM (active) | – |
| CCc1nc(N)nc(N)c1-c1ccc(Cl)cc1 | – | inactive |
| COc1ccc(OC(F)(F)F)cc1CN[C@H]1CCCN[C@H]1c1ccccc1 | 25 µM (active) | – |
| CN(C)C(=O)NC1(c2ccccc2)CCN(CCC[C@]2(c3ccc(Cl)c(Cl)c3)CCCN(C(=O)c3ccccc3)C2)CC1 | 2.23 µM (active) | – |
| Cc1cc(SC2=C(O)C[C@@](CCc3ccc(N)cc3)(C(C)C)OC2=O)c(C(C)(C)C)cc1CO | – | inactive |
